# About 1,700 (3.3%) of roughly 52,000 compounds were called active. No stated cut-off is given here; in the data, active means survival mostly below about 52% (no sharp cut-off); inactive means mostly above about 56%. For the sample, actives were picked, then their nearest neighbours and some compounds at random.
# Tested on: Wild type
# Assay: growth inhibition of S. aureus wild type versus tarO mutant, primary screen, teichoic acid synthesis inhibitors, RN4220, OD600 (AID 463173)
# Details: S. aureus RN4220 wild type/DeltatarO growth, OD600, 18 h, hits give low values, screened at 18.75 µg/mL (by protocol)
row,Structure (SMILES),survival
1,CCOC(=O)c1c(NC(=O)CN(CC)CC)sc2c1CCC/C2=N\O,112% (inactive)
2,Cc1ccc2sc(N3CCN(C(=O)CCS(=O)(=O)c4ccc(F)cc4)CC3)nc2c1C,82% (inactive)
3,COCCN(Cc1ccc(C)c(Br)c1)S(=O)(=O)c1ccc2[nH]c(=O)ccc2c1,-3% (active)
4,CCN(CC)C(=O)Cn1c(=O)nc(-c2ccccc2F)c2cc(Cl)ccc21,73% (inactive)
5,CCOC(=O)C1CCCN(c2c(C(=O)c3ccc(OCC)cc3)cnc3ccccc23)C1 (stereo not given),0% (active)
6,COc1cccc(N2CCN(C(=O)CN3CCSc4ccc(S(=O)(=O)N(C)C)cc43)CC2)c1,72% (inactive)
7,CCc1nn(CC(=O)NC(C)c2ccccc2)c(=O)c2cc3sccc3n12 (stereo not given),91% (inactive)
8,CCC(=O)N1CCc2cc(CNS(=O)(=O)c3cccs3)ccc21,89% (inactive)
9,Cc1ccccc1NC(=O)CSc1ncc2c(n1)-c1ccccc1N(C)S2(=O)=O,99% (inactive)
10,CC1Cc2cc(S(=O)(=O)CCC(=O)NCc3ccccc3Cl)ccc2N1C(=O)C1CC1 (stereo not given),72% (inactive)
11,CCCCSc1nnc2c(n1)OC(c1ccc(C)s1)Nc1ccccc1-2 (stereo not given),56% (inactive)
12,CCC(=O)N1CCc2cc(Br)cc(S(=O)(=O)N3CCC(C(=O)Nc4ccccc4CC)CC3)c21,89% (inactive)
13,Cc1cc(C)n(-c2nc3ccccc3nc2Nc2ccc(Cl)cc2Cl)n1,86% (inactive)
14,Nc1ccc(N2CCOCC2)c(N)c1,113% (inactive)
15,COc1cccc(OCc2nc3ccccc3n2C)c1,84% (inactive)
16,Cc1cccc(C(=O)Nc2ccccc2-c2nc(-c3ccccc3)no2)c1,86% (inactive)
17,Cc1ccc(C)c(N2CCN(C(=O)NC3CCCCC3)CC2)c1,103% (inactive)
18,COc1ccc(/C=C\c2onc(C)c2S(=O)(=O)N2CCC(C(=O)Nc3ccc(C)c(F)c3)CC2)cc1,93% (inactive)
19,Cc1ccc(C)c(N2CCN(C(=O)C3CCCN(Cc4nc(-c5cccc(Cl)c5)oc4C)C3)CC2)c1 (stereo not given),81% (inactive)
20,Cc1ccc(CN2c3ccccc3-c3nc(SCC(=O)NCc4ccccc4)ncc3S2(=O)=O)cc1,-1% (active)
21,Cc1ccc(CNC(=O)Nc2cc(C(=O)NCc3cccc(F)c3)ccc2N2CCCC2)cc1,128% (inactive)
22,Cc1cc2oc(C(=O)Nc3ccc(S(=O)(=O)N4CCCCCC4)cc3)cc(=O)c2cc1C,80% (inactive)
23,Cc1cccc(Cn2c(CNS(=O)(=O)c3ccc(C(C)C)cc3)nc3cccnc32)c1,78% (inactive)
24,Cc1cc(Br)ccc1NC(=O)CSc1c2c(nc3ccccc13)CCC2,75% (inactive)
25,Cc1c(Cl)ccc2sc(N3CCN(C(=O)CCS(=O)(=O)c4ccc(F)cc4)CC3)nc12,-3% (active)

# Source: PubChem BioAssay AID463173 (ICCB-Longwood Screening Facility, Harvard Medical School, 2010)
